Reference: PubChem BioAssay AID939 (National Center for Advancing Translational Sciences (NCATS), 2007)
Results filed as inconclusive are left out. Calls of active or inactive are those of the source. Calls come from the whole dose curve; as a rule, active = well fitted activation curve with a large enough effect in the main read-out, with a control signal flat; inconclusive = small, poorly fitted or top-dose-only effect, or effect the other way, or a change in a side signal; inactive = no such curve, though single readings can be large or run the other way.

System: not listed separately
Assay: Confirmation Concentration-Response Assay for Agonists of the Thyroid Stimulating Hormone Receptor; for activation: % of control where 0% means no effect
Conditions: HEK293 TSHR-CNG cells, membrane potential dye, cAMP; measured here: parental HEK293 counter-screen max
Method in brief: (§1)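 Read-out: membrane potential dye fluorescence (emission 590 nm) after 30 min compound exposure, reflecting cAMP-gated CNG opening in TSHR/CNG HEK 293 cells. Dye with 100 uM RO 20-1724 pre-equilibrated 60 min at room temperature. CNG-only parental cells control.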
Potency is the fitted concentration of half-maximal effect.

Compound	max response [%]
O=S(=O)(c1ccccc1)N1CCN(C2CCN(Cc3ccccc3)CC2)CC1	0.84
O=c1c2ccccc2ncn1-c1ccc2c(c1)OCCO2	6.03
Cc1occc1-c1nnc(SCC(=O)NCc2ccc3c(c2)OCO3)n1CC(C)C	9.78
Cc1ccccc1NC(=O)CSc1nnc(-c2ccoc2C)n1CCc1ccccc1	20.3
C=CCn1c(NCc2ccc3c(c2)OCO3)nc2ccccc21	13.4
CCOc1ccc(N(CC(=O)Nc2ccc(C)cc2)S(=O)(=O)c2c(C)noc2C)cc1	5.32
c1ccc(-n2cnc3cc(NCc4ccncc4)ccc32)cc1	1.12
Cc1ccc(-n2nc(-c3ccc(N)cc3)cc2N)cc1	-8.96
Cc1occc1-c1nnc(SCC(=O)Nc2ccccc2)n1C(C)c1ccccc1 (configuration not stated)	-10
COC(=O)C1=C(C)OC(N)=C(C#N)C1c1c(C)nn(-c2ccccc2)c1Cl (configuration not stated)	6.03
Nc1ccc2c(c1)COc1ccccc1O2	-5.76
COc1ccc(C(=O)N(Cc2ccco2)Cc2cccs2)c(O)c1	-7.34

Target: Thyrotropin receptor (Homo sapiens) (UniProt P16473)
Sequence (P16473 whole entry, looked up): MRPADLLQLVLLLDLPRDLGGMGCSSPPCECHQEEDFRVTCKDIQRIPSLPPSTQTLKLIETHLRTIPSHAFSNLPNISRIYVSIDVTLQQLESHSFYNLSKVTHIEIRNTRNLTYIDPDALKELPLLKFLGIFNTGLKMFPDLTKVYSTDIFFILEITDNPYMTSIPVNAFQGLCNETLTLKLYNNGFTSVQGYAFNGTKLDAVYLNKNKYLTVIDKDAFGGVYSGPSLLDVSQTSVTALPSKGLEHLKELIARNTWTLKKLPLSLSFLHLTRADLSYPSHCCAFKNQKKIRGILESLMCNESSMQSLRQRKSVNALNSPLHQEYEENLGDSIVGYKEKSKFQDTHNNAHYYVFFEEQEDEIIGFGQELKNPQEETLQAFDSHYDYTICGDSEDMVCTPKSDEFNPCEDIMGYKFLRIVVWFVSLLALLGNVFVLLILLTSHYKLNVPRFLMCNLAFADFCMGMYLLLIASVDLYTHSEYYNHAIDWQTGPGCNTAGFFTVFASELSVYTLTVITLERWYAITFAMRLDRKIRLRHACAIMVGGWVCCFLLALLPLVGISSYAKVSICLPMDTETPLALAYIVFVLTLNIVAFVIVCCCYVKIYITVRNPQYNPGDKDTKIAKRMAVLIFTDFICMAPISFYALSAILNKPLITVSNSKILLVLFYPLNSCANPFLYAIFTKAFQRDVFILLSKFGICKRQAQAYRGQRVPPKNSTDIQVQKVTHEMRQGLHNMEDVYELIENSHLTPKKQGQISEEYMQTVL
Assay: as above
Conditions: HEK293 TSHR-CNG cells, membrane potential dye, cAMP; series mostly up to 25.6 µM
Method in brief: as §1

Compound	Potency
Cc1ccccc1NC(=O)N1C2CCCC1CC(NC(=O)C1CC1)C2 (configuration not stated)	inactive
O=C1N(c2ccccc2)C2CS(=O)(=O)CC2N1c1ccc(Cl)c(Cl)c1 (configuration not stated)	inactive
COCCNC(=O)C(c1ccccc1)N(Cc1cccs1)C(=O)Cn1nnc2ccccc21 (configuration not stated)	inactive
Cc1nn(-c2ccccc2)c(N2CCCC2)c1/C=N/n1cnc2scc(-c3ccccc3)c2c1=O	1.58 µM (active)
O=C1CC(c2ccco2)CC2=C1C(c1ccccc1)n1nc(C(F)(F)F)nc1N2 (configuration not stated)	1 µM (active)
Cc1cc(SCNC(=O)c2ccccc2)ncn1	inactive
O=C(Nc1ccc(N2CCOCC2)cc1)C1CC1	inactive
COc1cc(NC(=O)c2cc(-n3cnnc3)ccc2Cl)cc(OC)c1	inactive
CCS(=O)(=O)N1CCN(C(C)CCc2ccccc2)CC1 (configuration not stated)	inactive
c1ccc(-n2cnc3cc(NCc4ccncc4)ccc32)cc1	inactive
